Source: PubChem BioAssay (EPA / NIEHS)
Some compounds were tested as several samples or in several runs, with calls that do not always agree. Calls of active or inactive are those of the source. The calls were made as follows: active = hit-call score of the fitted dose curve at least 0.9, where 1 is the maximum; inactive = score below 0.9.

Columns and labels:
[1] = APR_HepG2_CellLoss_72hr: Apredica 72-hour HepG2 Assay for Cell Loss (AID 2282915); settings: high-content imaging
Summary of the method: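 Cell number comes from Hoechst 33342-labelled nuclei, imaged at 20x after 3.7% formaldehyde fixation. Dosing was 0.39–200 uM, ten concentrations in duplicate, 0.5% DMSO final, for 72 h. Bidirectional fit relative to DMSO baseline.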

[2] = APR_HepG2_P-H2AX_72hr: Apredica 72-hour HepG2 Assay for H2AX Phosphorylation (AID 2282916); settings: imaging, actives raise or lower the signal;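 also: phospho-histone H2A.x immunostain intensity per cell marking DNA damage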
Summary of the method: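 Phospho-histone H2A.x immunofluorescence, multiplexed with Hoechst and c-Jun, quantified by high-content imaging. Compounds applied to HepG2 for 72 h across ten concentrations (0.39–200 uM, 0.5% DMSO), in duplicate; DMSO baseline.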

[3] = APR_HepG2_MitoMembPot_72hr: Apredica 72-hour HepG2 Assay for Mitochondrial Membrane Potential (AID 2282917); settings: imaging, actives raise or lower the signal
Summary of the method: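 Membrane potential read by MitoTracker Red CMXRos (250 nM, 30 min, pre-fixation) fluorescence imaging of HepG2 after 72 hr exposure. Ten concentrations, 0.39–200 uM, duplicate wells, 0.5% DMSO; fitted in both directions against DMSO baseline.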

[4] = APR_HepG2_MitoticArrest_72hr: Apredica 72-hour HepG2 Assay for Mitotic Arrest (AID 2282918); settings: high-content imaging, actives raise or lower the signal
Summary of the method: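 Read-out is phospho-histone H3 immunofluorescence with Hoechst nuclear segmentation, imaged at 20x. Human HepG2 liver cells received ten concentrations (0.39–200 uM, final DMSO 0.5% v/v) for 72 hr before fixation. Gain or loss of signal was fitted relative to DMSO.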

[5] = APR_HepG2_MicrotubuleCSK_72hr: Apredica 72-hour HepG2 Assay for Microtubule CSK Stabilty (AID 2282919); settings: HepG2 microtubule cytoskeleton, high-content imaging, actives raise or lower the signal
Summary of the method: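 High-content imaging of alpha-tubulin staining in fixed HepG2 cells after 72 hr treatment with ten concentrations from 0.39 to 200 uM (0.5% DMSO). Fitting was bidirectional against DMSO; taxol served as positive control.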

[6] = APR_HepG2_P-H2AX_24hr: Apredica 24-hour HepG2 Assay for H2AX Phosphorylation (AID 2282920); settings: high-content imaging, actives raise or lower the signal
Summary of the method: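 HepG2, 24 hr, cpd 0.39–200 uM (10 conc, duplicate), DMSO 0.5% v/v final. Fix 3.7% formaldehyde, Triton X-100 permeabilize, anti-phospho-H2A.x 1:200 + Hoechst 2 ug/mL. Imaged, bidirectional fit vs DMSO.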

[7] = APR_HepG2_StressKinase_72hr: Apredica 72-hour HepG2 Assay for Stress Kinase (AID 2282921); settings: HepG2 stress kinase (phospho-c-Jun) imaging, actives raise or lower the signal
Summary of the method: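 Stress kinase signal is phospho-c-Jun immunofluorescence (1:500 primary, Cy3 secondary) in fixed, permeabilized human HepG2 cells imaged at 20x. Exposure lasted 72 hr over ten concentrations from 0.39 to 200 uM, 0.5% DMSO, in duplicate. Bidirectional fit versus DMSO.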

[8] = APR_HepG2_p53Act_72hr: Apredica 72-hour HepG2 Assay for p53 Activation (AID 2282923); settings: high-content imaging, actives raise or lower the signal;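 also: average cellular p53 protein immunofluorescence intensity in HepG2 cells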
Summary of the method: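 After 72 h with compound (ten points, 0.39 to 200 uM, final DMSO 0.5% v/v), fixed HepG2 cells were labelled with sheep anti-p53 and Hoechst 33342 and imaged; gain or loss versus DMSO scored.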

[9] = APR_HepG2_MitoMass_72hr: Apredica 72-hour HepG2 Assay for Mitochondrial Mass (AID 2282924); settings: high-content imaging, actives raise or lower the signal;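 also: MitoTracker Red CMXRos stain intensity per cell imaged as mitochondrial mass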
Summary of the method: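 Readout is imaged MitoTracker Red (250 nM, 30 min, pre-fixation) signal, fitted bidirectionally against DMSO baseline. Human HepG2 liver cells received compound 0.39–200 uM in duplicate for 72 hr, final DMSO 0.5%.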

[10] = APR_HepG2_NuclearSize_72hr: Apredica 72-hour HepG2 Assay for Nuclear Size (AID 2282925); settings: high-content imaging, actives raise or lower the signal
Summary of the method: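 Nuclear size was read by high-content imaging of Hoechst 33342 stain after formaldehyde fixation. Compounds ran 72 h on HepG2 at 0.39 to 200 uM, with final DMSO 0.5% v/v. Curves fitted both directions relative to DMSO control.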

[11] = ATG_CRE_CIS: Attagene CIS-FACTORIAL HepG2 Assay for human cAMP Responsive Element (CRE) binding protein 3 (AID 2282926); settings: HepG2 CRE cis-reporter, Attagene multiplexed mRNA; actives raise or lower the signal
Summary of the method: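 Assay format: transient reporter transfection of HepG2, 24 h treatment, total RNA isolation with DNase I step. Reporter abundance read by fluorescence after PCR and capillary separation; DMSO-normalised gain or loss fitting.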

[12] = target: CCAAT/enhancer-binding protein beta (Homo sapiens) (UniProt P17676); assay: ATG_C_EBP_CIS: Attagene CIS-FACTORIAL HepG2 Assay for human CCAAT/Enhancer Binding Protein (C/EBP) beta (AID 2282927); settings: HepG2 Attagene cis-factorial transcription factor reporter; actives raise or lower the signal
Chain of CCAAT/enhancer-binding protein beta (Homo sapiens) (P17676 whole entry, looked up): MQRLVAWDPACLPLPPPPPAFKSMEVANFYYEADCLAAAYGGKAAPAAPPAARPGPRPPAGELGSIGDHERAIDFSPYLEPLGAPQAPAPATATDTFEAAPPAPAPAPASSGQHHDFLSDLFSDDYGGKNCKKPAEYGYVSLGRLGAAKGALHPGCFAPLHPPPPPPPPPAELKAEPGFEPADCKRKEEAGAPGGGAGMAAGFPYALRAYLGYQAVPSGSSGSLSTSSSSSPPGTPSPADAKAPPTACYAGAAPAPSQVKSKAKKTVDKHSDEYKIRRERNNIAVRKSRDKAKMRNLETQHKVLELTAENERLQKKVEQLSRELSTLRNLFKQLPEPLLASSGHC
Summary of the method: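 Changes in reporter mRNA, rather than exogenous chimeric receptor activity, reflect native C/EBP signalling in transfected HepG2 cells dosed for 24 h; transcripts are detected by RT-PCR and capillary electrophoresis.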

[13] = ATG_CMV_CIS: Attagene CIS-FACTORIAL HepG2 Assay for human CMV (Internal Marker) (AID 2282928); settings: HepG2 CMV promoter reporter, transcription factor profiling; actives raise or lower the signal;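 also: endpoint acts as a background internal control marker rather than a target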
Summary of the method: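 Readout: fluorescent reporter cDNA fragments separated by capillary electrophoresis after RT-PCR and HpaI cut. Cells: HepG2 carrying transfected cis-promoter reporter constructs, dosed 24 h. Endpoint serves as background internal-marker control, fit bidirectionally versus DMSO.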

[14] = ATG_DR4_LXR_CIS: Attagene CIS-FACTORIAL HepG2 Assay for human Liver X Receptor (LXR), DR4 submotif (AID 2282929); settings: HepG2 Attagene DR4 cis-reporter, mRNA transcription; actives raise or lower the signal
Summary of the method: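 The endpoint is DR4-element-driven reporter transcripts after 24 h chemical exposure of transfected HepG2 cells. These were measured via RT-PCR and capillary electrophoresis, and gain or loss of signal was fitted relative to DMSO controls.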

[15] = target: Aryl hydrocarbon receptor (Homo sapiens) (UniProt P35869); assay: ATG_Ahr_CIS: Attagene CIS-FACTORIAL HepG2 Assay for human Aryl Hydrocarbon Receptor (Ahr) (AID 2282930); settings: HepG2 AhR cis-factorial reporter transcription; actives raise or lower the signal
Chain of Aryl hydrocarbon receptor (Homo sapiens) (P35869 whole entry, looked up): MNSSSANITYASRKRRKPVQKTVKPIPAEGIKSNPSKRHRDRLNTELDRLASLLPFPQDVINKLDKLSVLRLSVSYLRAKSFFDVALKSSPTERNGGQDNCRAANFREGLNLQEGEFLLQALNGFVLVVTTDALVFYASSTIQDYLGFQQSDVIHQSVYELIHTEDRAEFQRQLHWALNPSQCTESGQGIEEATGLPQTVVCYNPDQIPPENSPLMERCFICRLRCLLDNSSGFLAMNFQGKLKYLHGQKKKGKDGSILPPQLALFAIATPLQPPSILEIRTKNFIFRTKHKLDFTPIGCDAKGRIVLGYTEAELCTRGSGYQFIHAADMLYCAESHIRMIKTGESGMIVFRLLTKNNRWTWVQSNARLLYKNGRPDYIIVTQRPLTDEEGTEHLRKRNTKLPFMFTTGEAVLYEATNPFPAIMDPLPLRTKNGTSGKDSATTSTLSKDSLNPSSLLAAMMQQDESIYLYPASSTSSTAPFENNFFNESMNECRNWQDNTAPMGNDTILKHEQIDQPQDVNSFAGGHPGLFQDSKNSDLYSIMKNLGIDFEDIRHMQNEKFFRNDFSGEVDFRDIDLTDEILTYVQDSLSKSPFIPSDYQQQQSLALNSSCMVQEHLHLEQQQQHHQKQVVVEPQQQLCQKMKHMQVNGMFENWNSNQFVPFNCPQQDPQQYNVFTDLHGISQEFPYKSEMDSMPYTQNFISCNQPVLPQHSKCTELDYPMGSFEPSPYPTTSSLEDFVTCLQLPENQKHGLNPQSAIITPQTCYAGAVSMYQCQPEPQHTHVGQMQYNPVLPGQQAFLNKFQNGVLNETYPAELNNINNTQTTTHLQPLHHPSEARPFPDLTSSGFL
Summary of the method: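 HepG2, transient MRTU (cis) transfection, 24 h exposure. RNA → cDNA → PCR → 6-FAM primer extension → HpaI 2 h 37 C → CE. Fit: bidirectional, DMSO baseline.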

[16] = ATG_AP_1_CIS: Attagene CIS-FACTORIAL HepG2 Assay for human Activator Protein 1 (AP-1) (AID 2282931); settings: HepG2 Attagene cis-factorial AP-1 reporter mRNA; actives raise or lower the signal
Summary of the method: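 Readout is reporter transcript level from endogenous transcription factor activity, quantified by RT-PCR with fluorescent primer extension and capillary electrophoresis. Transiently transfected HepG2 cells, 24 h exposure. Curves fitted both directions versus DMSO.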

[17] = ATG_BRE_CIS: Attagene CIS-FACTORIAL HepG2 Assay for human Bone Morphogenetic Protein (BMP) Response Element (BRE) (AID 2282933); settings: HepG2 BMP response element reporter, Attagene transcription factor profiling; actives raise or lower the signal
Summary of the method: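 Read-out: reporter mRNA induction quantified by RT-PCR and capillary electrophoresis after 24 h chemical exposure of transfected HepG2 cells. Endogenous factor activity on the BMP response element; gain or loss fitted against DMSO baseline.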

[18] = target: Retinoic acid receptor alpha (Homo sapiens) (UniProt P10276); assay: ATG_DR5_RAR_CIS: Attagene CIS-FACTORIAL HepG2 Assay for human Retinoic Acid Receptor Alpha (RARE), DR5 submotif (AID 2282934); settings: HepG2 Attagene cis-factorial RARE DR5 reporter, mRNA; actives raise or lower the signal
Chain of Retinoic acid receptor alpha (Homo sapiens) (P10276 whole entry, looked up): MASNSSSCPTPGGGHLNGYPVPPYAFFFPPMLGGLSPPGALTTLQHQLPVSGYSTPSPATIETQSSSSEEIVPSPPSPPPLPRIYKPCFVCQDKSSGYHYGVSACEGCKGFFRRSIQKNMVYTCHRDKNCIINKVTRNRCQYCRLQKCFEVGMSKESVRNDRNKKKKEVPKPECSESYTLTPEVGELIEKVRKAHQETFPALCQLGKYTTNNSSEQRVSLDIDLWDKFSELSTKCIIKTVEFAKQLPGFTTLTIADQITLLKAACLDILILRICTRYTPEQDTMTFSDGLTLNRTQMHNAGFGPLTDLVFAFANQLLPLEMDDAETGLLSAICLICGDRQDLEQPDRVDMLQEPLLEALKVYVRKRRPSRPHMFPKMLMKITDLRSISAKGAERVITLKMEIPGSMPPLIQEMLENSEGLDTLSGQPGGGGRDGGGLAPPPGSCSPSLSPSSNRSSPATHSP
Summary of the method: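 HepG2, transient cis-reporter transfection, 24 h exposure. mRNA readout: RT-PCR, FAM label, HpaI cut, capillary electrophoresis. DMSO baseline, gain/loss fitting.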

Measured: AC50

CN(C)C=O
inactive: [1] | [2] | [3] | [4] | [5] | [6] | [7] | [8] | [9] | [10] | [11] | [12] | [13] | [14] | [15] | [16] | [17] | [18]

CCCCCCC(=O)O
inactive: [1] | [2] | [3] | [4] | [5] | [6] | [7] | [8] | [9] | [10] | [12] | [13] | [14] | [15] | [16] | [17] | [18]

O=C1OC2(c3ccccc31)c1cc(Br)c(O)c(Br)c1Oc1c2cc(Br)c(O)c1Br
active: [13] 93 µM
inactive: [11] | [12] | [13] | [14] | [15] | [16] | [17] | [18]

CC(O)C(=O)O (stereo not given)
inactive: [11] | [12] | [13] | [14] | [15] | [16] | [17] | [18]

Nc1cccc2c(N)cccc12
active: [1] 83.1 µM | [2] 36.4 µM | [3] 17.3 µM | [4] 77 µM | [6] 42.9 µM | [7] 39.9 µM | [8] 67.5 µM | [15] 2.85 µM | [16] 77.7 µM
inactive: [5] | [9] | [10] | [11] | [12] | [13] | [14] | [17] | [18]
